Measured values reported in PubChem BioAssay (NCI).
The panel holds about 79,000 compounds, 15% with a hit somewhere; the sample as a whole holds those more often. Unmarked numbers belong to inactive results. Calls of active or inactive are those of the source. Cut-off read from the data, not from the text of the source: active = growth inhibition above about 70%; inactive = the rest.

What was measured:
[1] = NCI Yeast Anticancer Drug Screen. Data for the rad50 strain (AID 155);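 note: 0% = growth of vehicle-only cultures of the same strain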; conditions: S. cerevisiae rad50 strain growth inhibition, active compounds read high
How it was run: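 Growth of the mutant yeast was measured after compound exposure and referenced to vehicle-treated cultures.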

[2] = NCI Yeast Anticancer Drug Screen. Data for the mec2-1 strain (AID 157); conditions: S. cerevisiae mec2-1 strain, active compounds read high
How it was run: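 Test agents were screened against the mec2-1 yeast strain, with defined DNA repair or cell cycle alteration. Growth was scored as inhibition against vehicle-only controls.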

[3] = NCI Yeast Anticancer Drug Screen. Data for the sgs1 mgt1 strain (AID 161);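 note: 0% = growth of cultures given vehicle only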; conditions: S. cerevisiae sgs1 mgt1 strain, active compounds read high
How it was run: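 Test agents were incubated with a DNA-repair-mutant yeast strain. Growth was then read and compared against vehicle-treated controls.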

[4] = NCI Yeast Anticancer Drug Screen. Data for the cln2 rad14 strain (AID 165);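 note: 0% = growth equal to vehicle treated cultures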; conditions: S. cerevisiae cln2 rad14 strain, active compounds read high
How it was run: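 Growth of compound-exposed yeast (cln2 rad14 genotype) measured and expressed as inhibition relative to vehicle.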

[5] = NCI Yeast Anticancer Drug Screen. Data for the bub3 strain (AID 167); conditions: S. cerevisiae bub3 mutant strain, active compounds read high
How it was run: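 Whole-cell yeast assay. The mutant strain was incubated with compounds, and growth inhibition was determined by comparison with vehicle-treated cells.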

[6] = NCI Yeast Anticancer Drug Screen. Data for the mlh1 rad18 strain (AID 175); conditions: S. cerevisiae mlh1 rad18 strain growth inhibition, active compounds read high
How it was run: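 In this whole-cell yeast screen, a strain with altered DNA damage repair is challenged with compound, and its growth is measured against matched vehicle-treated controls.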

[7] = at 5.0 µM (retest, dose inferred, filed as 0.5)
[8] = at 50.0 µM (retest, dose inferred, filed as 5.0)

CS(=O)(=O)OCC(COS(C)(=O)=O)C(c1ccccc1)c1ccccc1Br (configuration not stated)
growth inhibition [1, 7]: 12%
growth inhibition [1, 8]: 34%
growth inhibition ([1]; at 50.0 µM): 28.4%
growth inhibition [2, 7]: 7%
growth inhibition [2, 8]: 29%
growth inhibition ([2]; at 50.0 µM): 36%
growth inhibition [3, 7]: 14%
growth inhibition [3, 8]: 47%
growth inhibition ([3]; at 50.0 µM): 37.1%
growth inhibition [4, 7]: 16%
growth inhibition [4, 8]: 44%
growth inhibition ([4]; at 50.0 µM): 13.1%
growth inhibition [5, 7]: -1%
growth inhibition [5, 8]: 16%
growth inhibition ([5]; at 50.0 µM): 5.4%
growth inhibition [6, 7]: 7%
growth inhibition [6, 8]: 51%
growth inhibition ([6]; at 50.0 µM): 56.2%

Cc1sc(N=Nc2c(O)[nH]c3ccccc23)nc1-c1ccccc1
growth inhibition [1, 7]: 20%
growth inhibition [1, 8]: 31%
growth inhibition ([1]; at 50.0 µM): -2%
growth inhibition [2, 7]: 16%
growth inhibition [2, 8]: 27%
growth inhibition ([2]; at 50.0 µM): -2.15%
growth inhibition [3, 7]: 17%
growth inhibition [3, 8]: 30%
growth inhibition ([3]; at 50.0 µM): 19.9%
growth inhibition [4, 7]: 14%
growth inhibition [4, 8]: 19%
growth inhibition ([4]; at 50.0 µM): 13.7%
growth inhibition [5, 7]: 24%
growth inhibition [5, 8]: 60%
growth inhibition ([5]; at 50.0 µM): -20.1%
growth inhibition [6, 7]: 11%
growth inhibition [6, 8]: 39%
growth inhibition ([6]; at 50.0 µM): -26.4%

CCOc1cc2c(OCc3ccccc3)cc3c4cc(OC)c(OC)cc4c[n+](C)c3c2cc1OC
growth inhibition [1, 7]: 98% (active)
growth inhibition [1, 8]: 99% (active)
growth inhibition ([1]; at 50.0 µM): 59.6%
growth inhibition [2, 7]: 96% (active)
growth inhibition [2, 8]: 99% (active)
growth inhibition ([2]; at 50.0 µM): 46.2%
growth inhibition [3, 7]: 97% (active)
growth inhibition [3, 8]: 99% (active)
growth inhibition ([3]; at 50.0 µM): 50.8%
growth inhibition [4, 7]: 97% (active)
growth inhibition [4, 8]: 99% (active)
growth inhibition ([4]; at 50.0 µM): 55%
growth inhibition [5, 7]: 97% (active)
growth inhibition [5, 8]: 99% (active)
growth inhibition ([5]; at 50.0 µM): 50.3%
growth inhibition [6, 7]: 97% (active)
growth inhibition [6, 8]: 99% (active)
growth inhibition ([6]; at 50.0 µM): 50.1%

COc1ccc(OC)c(/C=C/NC=O)c1
growth inhibition [1, 7]: -10%
growth inhibition [1, 8]: 10%
growth inhibition ([1]; at 50.0 µM): -11.4%
growth inhibition [2, 7]: -11%
growth inhibition [2, 8]: -7%
growth inhibition ([2]; at 50.0 µM): 13.2%
growth inhibition [3, 7]: -12%
growth inhibition [3, 8]: -2%
growth inhibition ([3]; at 50.0 µM): -6.4%
growth inhibition [4, 7]: -15%
growth inhibition [4, 8]: 5%
growth inhibition ([4]; at 50.0 µM): 49.2%
growth inhibition [5, 7]: -1%
growth inhibition [5, 8]: -2%
growth inhibition ([5]; at 50.0 µM): -4.35%
growth inhibition [6, 7]: 5%
growth inhibition [6, 8]: -24%
growth inhibition ([6]; at 50.0 µM): -0.95%

CCN(CC)c1ccc2nc3ccc(N(CC)CC)cc3[n+](-c3ccccc3)c2c1
growth inhibition [1, 7]: 97% (active)
growth inhibition [1, 8]: 98% (active)
growth inhibition ([1]; at 50.0 µM): 92.1% (active)
growth inhibition [2, 7]: 100% (active)
growth inhibition [2, 8]: 99% (active)
growth inhibition ([2]; at 50.0 µM): 93.7% (active)
growth inhibition [3, 7]: 92% (active)
growth inhibition [3, 8]: 99% (active)
growth inhibition ([3]; at 50.0 µM): 98.7% (active)
growth inhibition [4, 7]: 79% (active)
growth inhibition [4, 8]: 98% (active)
growth inhibition ([4]; at 50.0 µM): 97.5% (active)
growth inhibition [5, 7]: 98% (active)
growth inhibition [5, 8]: 98% (active)
growth inhibition ([5]; at 50.0 µM): 98.7% (active)
growth inhibition [6, 7]: 99% (active)
growth inhibition [6, 8]: 99% (active)
growth inhibition ([6]; at 50.0 µM): 98.7% (active)

Cn1ncc2c(NCc3ccc(Cl)cc3)nc(Cl)nc21
growth inhibition [1, 7]: 7%
growth inhibition [1, 8]: 97% (active)
growth inhibition ([1]; at 50.0 µM): 98.2% (active)
growth inhibition [2, 7]: -1%
growth inhibition [2, 8]: 98% (active)
growth inhibition ([2]; at 50.0 µM): 96.5% (active)
growth inhibition [3, 7]: 8%
growth inhibition [3, 8]: 97% (active)
growth inhibition ([3]; at 50.0 µM): 98% (active)
growth inhibition [4, 7]: 2%
growth inhibition [4, 8]: 95% (active)
growth inhibition ([4]; at 50.0 µM): 99.2% (active)
growth inhibition [5, 7]: 2%
growth inhibition [5, 8]: 97% (active)
growth inhibition ([5]; at 50.0 µM): 98.9% (active)
growth inhibition [6, 7]: 0%
growth inhibition [6, 8]: 97% (active)
growth inhibition ([6]; at 50.0 µM): 98.5% (active)

CCCCCC(CCCCC)OC(=O)CCN(CCCCC)CCCCC
growth inhibition [1, 7]: 2%
growth inhibition [1, 8]: 81% (active)
growth inhibition ([1]; at 50.0 µM): 74% (active)
growth inhibition [2, 7]: 6%
growth inhibition [2, 8]: 86% (active)
growth inhibition ([2]; at 50.0 µM): 46.1%
growth inhibition [3, 7]: 14%
growth inhibition [3, 8]: 97% (active)
growth inhibition ([3]; at 50.0 µM): 84% (active)
growth inhibition [4, 7]: 5%
growth inhibition [4, 8]: 75% (active)
growth inhibition ([4]; at 50.0 µM): 72% (active)
growth inhibition [5, 7]: 1%
growth inhibition [5, 8]: 87% (active)
growth inhibition ([5]; at 50.0 µM): 51.9%
growth inhibition [6, 7]: 3%
growth inhibition [6, 8]: 94% (active)
growth inhibition ([6]; at 50.0 µM): 68.9%

O=S(=O)(SCc1ccccc1)C(c1ccccc1)c1ccccc1
growth inhibition [1, 7]: 10%
growth inhibition [1, 8]: 6%
growth inhibition ([1]; at 50.0 µM): 89.7% (active)
growth inhibition [2, 7]: 13%
growth inhibition [2, 8]: 6%
growth inhibition ([2]; at 50.0 µM): 98.6% (active)
growth inhibition [3, 7]: 13%
growth inhibition [3, 8]: 31%
growth inhibition ([3]; at 50.0 µM): 98% (active)
growth inhibition [4, 7]: 5%
growth inhibition [4, 8]: -17%
growth inhibition ([4]; at 50.0 µM): 95.5% (active)
growth inhibition [5, 7]: 13%
growth inhibition [5, 8]: 39%
growth inhibition ([5]; at 50.0 µM): 99.1% (active)
growth inhibition [6, 7]: 20%
growth inhibition [6, 8]: 18%
growth inhibition ([6]; at 50.0 µM): 98% (active)

CSCCOC(=O)c1cc(NC(=S)c2ccoc2C)ccc1Cl
growth inhibition [1, 7]: 13%
growth inhibition [1, 8]: 78% (active)
growth inhibition ([1]; at 50.0 µM): 82.5% (active)
growth inhibition [2, 7]: -8%
growth inhibition [2, 8]: 78% (active)
growth inhibition ([2]; at 50.0 µM): 68.9%
growth inhibition [3, 7]: 10%
growth inhibition [3, 8]: 85% (active)
growth inhibition ([3]; at 50.0 µM): 66.4%
growth inhibition [4, 7]: 14%
growth inhibition [4, 8]: 83% (active)
growth inhibition ([4]; at 50.0 µM): 67%
growth inhibition [5, 7]: 17%
growth inhibition [5, 8]: 88% (active)
growth inhibition ([5]; at 50.0 µM): 73.9% (active)
growth inhibition [6, 7]: -7%
growth inhibition [6, 8]: 85% (active)
growth inhibition ([6]; at 50.0 µM): 63%
